# Laboratory results published in PubChem BioAssay (NCI).
# About 83,000 compounds went through this panel and 20% of them were active in at least one assay; those are over-represented in the sample as a whole.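 Activity criterion: percent growth below 10, measured after cells in 96-well plates were exposed to a single compound concentration for 48 hours.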 Unmarked numbers belong to inactive results. Calls of active or inactive are those of the source.
# Legend:
# Assay in all cases: NCI-60 one-dose screen, 48 h (100 = growth as untreated, 0 = no growth, -100 = all killed)
# Conditions in all cases: 10 µM
# [1] = tested on: SK-MEL-2 melanoma
# [2] = tested on: EKVX NSCLC
# [3] = tested on: SN12C renal
# [4] = tested on: UO-31 renal
# [5] = tested on: ACHN renal
# [6] = tested on: CAKI-1 renal
# [7] = tested on: A498 renal
# [8] = tested on: CCRF-CEM leukemia
# [9] = tested on: MOLT-4 leukemia
# [10] = tested on: TK-10 renal
Compound,growth [1],growth [2],growth [3],growth [4],growth [5],growth [6],growth [7],growth [8],growth [9],growth [10]
CS(=O)(=O)c1nccc(-c2c(-c3ccc(OCCc4ccccc4)cc3)nc3sccn23)n1,108%,94%,90.3%,90.6%,101%,90%,84.5%,92%,88.9%,–
COc1ccc(Cl)cc1Nc1nc(C(F)(F)F)ccc1C(=O)N/N=C/c1ccc(Cl)cc1,26.4%,56.6%,49%,18.8%,36.8%,13.3%,-35.2% (active),1.78% (active),1.89% (active),–
Nc1ncc(-c2cnn(C3CCNCC3)c2)cc1-c1nc2ccccc2o1,22.1%,85.3%,14.1%,-17.7% (active),21.9%,68.3%,36.4%,-53.7% (active),-35.7% (active),–
COc1ccc2c(c1)OC(N)=C(C#N)C2c1cc(OC)c(OC)c(OC)c1 (stereo not given),27.3%,49.7%,25%,47.2%,32.8%,30.4%,-14.1% (active),7.72% (active),7.89% (active),–
CSc1nc2c(c(=O)n1C)CN(Cc1ccccc1)C(=O)CN2,86.3%,86%,97.7%,78.3%,96.4%,88.6%,92.4%,80.7%,92.5%,–
COc1cc2cc(Oc3ccc(NC(=O)Nc4ccc(Cl)c(Cl)c4)cc3)c(C)nc2cc1OC,-7.82% (active),21%,22.1%,3.69% (active),16.4%,21.7%,35.8%,13.3%,3.69% (active),–
CC(C)=CCC/C(C)=C/CC/C(C)=C/CC/C=C(\C)CC/C=C(\C)CCC(=O)Nc1ccn(C2OC(CO)C(O)C2(F)F)c(=O)n1 (stereo not given),-4.27% (active),34.6%,15.3%,3.33% (active),6.71% (active),-20.9% (active),-44.9% (active),-6.58% (active),-14.2% (active),–
COc1ccc(/C=C2\CCCC3=C2NC(N)=NC3c2ccc(OC)cc2)cc1 (stereo not given),98.2%,92.1%,86.7%,72.8%,98.3%,90.1%,84.5%,87.6%,84.2%,–
COc1cc2cc(Oc3ccc(NC(=O)Nc4ccc(Cl)c(C(F)(F)F)c4)cc3)c(C)nc2cc1OC,-49.8% (active),8.83% (active),13.2%,-45.1% (active),13.6%,-8.92% (active),10.5%,-17.6% (active),-27.9% (active),–
COc1cc2c(Nc3ccc(-c4ccc(N)cc4)cc3)ncnc2c(OC)c1OC,18.5%,59.2%,62.2%,22.7%,32.1%,3.89% (active),43.4%,23.3%,19.8%,–
NC1=NC(c2ccc(Cl)cc2)C2=C(N1)/C(=C/c1ccc(Cl)cc1)CCC2 (stereo not given),94.7%,93.7%,84.8%,67.8%,95.6%,90.8%,54.7%,72.2%,64.9%,–
C/C(=N\O)c1ccc(NC(=O)CSc2nnc(-c3ccccc3)n2-c2ccccc2)cc1,118%,91.9%,72.4%,76.2%,63.7%,85.6%,92.7%,92%,95.2%,–
COc1cc2cc(Oc3ccc(NC(=O)c4ccc(Cl)c(C(F)(F)F)c4)cc3)c(C)nc2cc1OC,31.2%,18.8%,24.1%,18.3%,26.6%,21.6%,24.3%,19.9%,18%,–
CCn1cc(C(=O)O)c(=O)c2cc(F)c(N3CCNCC3)cc21,113%,102%,106%,–,95.5%,96.5%,117%,102%,93.5%,116%
O=C(c1ccccc1)N(C(=O)c1ccccc1)N1CCCC1,95.6%,103%,100%,–,96.3%,91.1%,106%,94.8%,99.3%,101%
Cc1ccc(C)c(COc2cc(NC(=O)c3ccc4c(c3)OCO4)ccc2N(C)S(C)(=O)=O)c1,37.6%,29.6%,27.2%,–,29.3%,15.6%,-11.3% (active),13.2%,7.75% (active),54.1%
COc1ccc(-c2n[nH]nc2-c2cc(OC)c3c(c2OC)OCO3)cc1,1.83% (active),48.3%,33.5%,51.1%,54.9%,27.2%,14.9%,17.8%,24.2%,–
OC(CCN1CCCC1)(c1ccccc1)C1CCCCC1 (stereo not given),111%,97.5%,95.9%,–,94.7%,95.7%,116%,98.2%,109%,108%
COc1ccc(/C=C2\CCCC3C2=Nc2ccccc2NC3c2ccc(OC)cc2)cc1 (stereo not given),92%,87.5%,85.5%,74.1%,113%,78.2%,77.3%,80.4%,72%,–
N#Cc1cnn(C(=O)c2nn(-c3ccc(Cl)cc3)cc2O)c1N,1.93% (active),1.5% (active),26.5%,-3.61% (active),11.4%,-34.4% (active),48.6%,-10.1% (active),-14.4% (active),–
CS(=O)(=O)c1nccc(-c2c(-c3cccc(OCCN4CCOCC4)c3)nc3sccn23)n1,102%,101%,96.8%,68.5%,90.9%,85.3%,59.2%,–,93.9%,–
Cc1c(C(N)=O)sc2c1c(=O)n(Cc1ccccc1)c1nnc(-c3ccc(Br)cc3)n21,42.5%,36.7%,32.8%,–,10.1%,1.27% (active),56%,–,–,47.4%
OCCn1cccn1,118%,105%,104%,–,103%,86.4%,94.2%,99.7%,95.7%,107%
O=C(O)Cc1ccc(O)c(O)c1,109%,89.4%,99.4%,–,108%,99.5%,–,-24.1% (active),98.6%,112%
CCCCC/C=C/C/C=C/CCCCCCCC1=NC(C)(C)CN1C(C)C,84.6%,51.9%,47.9%,26.2%,32.9%,26.9%,–,8.7% (active),1.44% (active),–
CC[N+](CC)=c1ccc2nc3c(cc(NCc4ccccc4)c4ccccc43)oc-2c1,-80.1% (active),-96.7% (active),-85.9% (active),–,-77.9% (active),-70.8% (active),44.8%,19%,2.86% (active),-10.6% (active)
CC(C)N(CCOc1ccc(-c2nc3sccn3c2-c2ccnc(S(C)(=O)=O)n2)cc1)C(C)C,106%,87.6%,87.8%,70%,101%,84.2%,60.3%,76.4%,52.4%,–
COC(=O)CC[C@@H](C)[C@H]1CC[C@H]2[C@@H]3CC[C@@H]4C[C@H](O)CC[C@]4(C)[C@H]3C[C@H](O)[C@]12C,87.7%,103%,97.8%,–,99.1%,89.8%,119%,86.3%,76.4%,92.7%
COc1ccc(-c2n[nH]nc2-c2cc(OC)c(OC)c(OC)c2)cc1,21.2%,54.4%,25%,44.3%,41.2%,27.6%,-12.9% (active),9.31% (active),6.91% (active),–
Cc1ccc(NC(=S)NNC(=S)Nc2ccc(C)cc2)cc1,66.1%,92.7%,68.1%,–,77.1%,67.8%,73.4%,43.9%,45.3%,86.7%
